Results on 40 compounds are retold here after PubChem BioAssay (NCATS).

Active and inactive are the calls of the source. A call without a number means that no potency is given here. Calls come from the whole dose curve; as a rule, active = well fitted curve in the direction sought with a large enough effect; inconclusive = small, poorly fitted or top-dose-only effect, or another doubt; inactive = no such curve, though single readings can be large or run the other way.

This test in a line: Cellular Toxicity (caspase-3) BJ (AID 658). Conditions: BJ fibroblasts, luminescence; Potency: caspase-3 activation; series mostly up to 91.7 µM. The text has this:
NIH Chemical Genomics Center [NCGC]
NIH Molecular Libraries Screening Centers Network [MLSCN]
National Institutes of Environmental Health Sciences [NIEHS]
National Toxicology Program [NTP]
We have developed a 1536-well cell-based assay for quantitative high throughput screening (qHTS) against a number of cell lines to determine in vitro caspase 3/7 activity of small molecules. This particular assay uses BJ cell line which is derived from normal human foreskin fibroblast.
NCGC Assay Protocol Summary:
The Caspase-Glo 3/7 assay (Promega) is a homogeneous method to measure caspase-3 and caspase-7 activities in cultured cells. The quantitation of caspase 3/7 activity is based on the cleavage of a peptide-aminoluciferin substrate. After caspase cleaves the substrate the free aminoluciferin is liberated and serves as the substrate of luciferase, which generates the light. The luminescent signal is proportional to amount of caspase 3/7 activity present.
Using the Caspase-Glo 3/7 assay, the amount of caspase 3/7 activity was measured in the BJ cell line with complete culture medium following compound treatment for 16 hours. The assay was performed in opaque white 1536-well plates. In the screen, staurosporine and tamoxifen were used as positive controls. Library compounds were measured for their ability to cause the activation of caspase 3/7 in the cell line, as reflected by an increase in luminescence signal, in a concentration-dependent manner. Data were normalized to the controls for basal activity (DMSO only) and 100% stimulation (10 uM staurosporine). AC50 values were determined from concentration-response data modeled with the standard Hill equation.
qHTS protocol for caspase 3/7 assay in the BJ cells
[Step] [Parameter] [Value] [Description]
1. Reagent; 5 uL; 1000 the BJ cells/well
2. Time; 5 hr; 37 °C incubation
4. Controls; 23 nL; Tamoxifen 0.23 uM to 100 uM & staurosporine 1.4 pM to 100 uM
5. Time; 16 hr; 37 °C incubation
6. Reagent; 5 uL; Caspase-Glo 3/7 reagent
7. Time; 1 hr; Room Temperature
8. Detection; Luminescence; Viewlux plate reader
Keywords: caspase 3/7, apoptosis, the BJ cell line, luminescence, NTPHTS, NTPHTS_NCGC, NIEHS, EPA, DSSTox, MLSMR, MLSCN, NIH Roadmap, qHTS, NCGC
On to `S=C(NC1CCCCC1)NC1CCCCC1`, for which the Potency entry is “inactive”. With `c1ccc(CSCc2ccccc2)cc1`, the Potency entry is “inactive”. Take `C=C1CC[C@H](O)C/C1=C/C=C1\CCC[C@]2(C)[C@@H]([C@H](C)CCCC(C)C)CC[C@@H]12`: the Potency entry was “inactive”. As for `O=C(OCC1CO1)C1CCCCC1C(=O)OCC1CO1` (stereo not given), the Potency entry is “inactive”. With `C=C(C#N)C(=O)OCC`, the Potency result was “inactive”. Regarding `OCC(CBr)(CBr)CBr`, the Potency result was “inactive”. In the case of `Cc1ccc(N)cc1[N+](=O)[O-]`, the Potency entry is “inactive”. Consider `Oc1cc2c(cc1O)[C@H]1c3ccc(O)c(O)c3OC[C@@]1(O)C2`, for which the Potency entry is “inactive”. As for `O=CC(=O)c1ccccc1`, the Potency result was “inactive”. For the compound `CCCCOC(=O)COc1ccc(Cl)cc1Cl`, the Potency result is “inactive”. As for `Nc1ccc2c(c1)C(=O)c1ccccc1C2=O`, the Potency entry was “inactive”. Under `Cc1ccccc1OCC1CO1` (stereo not given) stands “inactive”; under `C[Si](C)(C)Cl`, “inactive”; under `COc1ccc([N+](=O)[O-])cc1N`, “inactive”. With `Nc1cc([N+](=O)[O-])ccc1O` the entry was “inactive”; with `Cc1c(N)cccc1Cl`, “inactive”; with `CCCCC(CC)COC(=O)COc1ccc(Cl)cc1Cl` (stereo not given), “inactive”. In the case of `Oc1c(Cl)cc(Cl)c(Cl)c1Cl`, the Potency result was “inactive”. Consider `CC1=C(/C=C/C(C)=C/C=C/C(C)=C/C=O)C(C)(C)CCC1`, for which the Potency entry is “inactive”.

For `CC(=O)OC(C(=O)c1ccccc1)c1ccccc1` (stereo not given), the Potency result is “inactive”. In the case of `Oc1ccc2c(c1)OCO2`, the Potency result was “inactive”. `O=[N+]([O-])c1ccccc1Nc1ccccc1`: the Potency result was “inactive”. For `CCOc1ccc2nc(N)sc2c1`, the Potency entry was “inactive”. As to `c1ccc(SCCSc2ccccc2)cc1`, the Potency result was “inactive”. As to `CC(=O)CC(=O)Nc1ccccc1`, the Potency result is “inactive”. For the compound `CC(C)OCC1CO1` (stereo not given), the Potency entry is “inactive”.

As to `CC/C=C/C/C=C/C/C=C/CCCCCCCC(=O)OCC`, the Potency result is “inactive”.

Consider `c1cc2c3c(c1)ccc1cccc(c13)C2`, for which the Potency entry is “inactive”. For the compound `O=C(O)c1cc(N=Nc2ccc([N+](=O)[O-])cc2)ccc1O`, the Potency result is “inactive”. Turning to `Brc1ccc(-c2ccccc2)cc1`, the Potency result was “inactive”.

`Nc1cc(C(=O)O)c(O)c(S(=O)(=O)O)c1`: the Potency entry was “inactive”. For the compound `Brc1cc(Br)c(Oc2cc(Br)c(Br)cc2Br)cc1Br`, the Potency result is “inactive”. Consider `Cc1ccc(C(=O)O)cc1[N+](=O)[O-]`, for which the Potency entry was “inactive”. Take `O=C1OC(=O)c2ccccc21`: the Potency result is “inactive”. Consider `O=[N+]([O-])c1ccc(F)cc1F`, for which the Potency result is “inactive”. With `CC(=O)c1ccc(Cl)c(Cl)c1Cl` the entry was “inactive”; with `Brc1cc(Oc2cc(Br)c(Br)c(Br)c2Br)c(Br)c(Br)c1Br`, “inactive”. As for `Cc1cc(-c2ccc(N=Nc3cc(S(=O)(=O)O)c4ccccc4c3N)c(C)c2)ccc1N=Nc1cc(S(=O)(=O)O)c2ccccc2c1N`, the Potency entry is “inactive”.

Consider `C=Cc1cccc(C)c1`, for which the Potency result was “inactive”. Under `CCCCCCCCC1CO1` (stereo not given) stands “inactive”.
